Active and inactive are the calls of the source. How the source made its calls: active means hit-call score of the fitted dose curve at least 0.9, where 1 is the maximum; inactive means score below 0.9.

We go through three molecules from PubChem BioAssay (EPA / NIEHS).

Experiment [1] is described as follows: ATG_CRE_CIS: Attagene CIS-FACTORIAL HepG2 Assay for human cAMP Responsive Element (CRE) binding protein 3 (AID 2282926). Conditions: HepG2 CRE cis-reporter, Attagene multiplexed mRNA; actives raise or lower the signal. The essentials: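 Readout: fluorescently labelled reporter transcripts resolved by capillary electrophoresis after RT-PCR, taken 24 h post-dosing in transfected HepG2. Endogenous transcription factor activity drives each cis-element reporter; gain or loss of signal fitted relative to DMSO control.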

Experiment [2] concerns the target CCAAT/enhancer-binding protein beta (Homo sapiens) (UniProt P17676). As to the kind of experiment: ATG_C_EBP_CIS: Attagene CIS-FACTORIAL HepG2 Assay for human CCAAT/Enhancer Binding Protein (C/EBP) beta (AID 2282927). The following applies: HepG2 Attagene cis-factorial transcription factor reporter; actives raise or lower the signal. The essentials:
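RT-PCR/capillary electrophoresis fluorescence of reporter mRNA, 24 h post-dose, in HepG2 cells carrying transfected cis-promoter reporter units. Bidirectional curve fitting against DMSO baseline captures gain or loss of signal.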

Experiment [3] can be described thus: ATG_CMV_CIS: Attagene CIS-FACTORIAL HepG2 Assay for human CMV (Internal Marker) (AID 2282928).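 Further: endpoint acts as a background internal control marker rather than a target.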 Conditions: HepG2 CMV promoter reporter, transcription factor profiling; actives raise or lower the signal. The essentials: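 Bidirectional fits against DMSO are applied to reporter mRNA, read by RT-PCR with capillary electrophoresis, from HepG2 cells exposed 24 h. The endpoint serves as an internal CMV background marker within the cis-factorial reporter panel.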

Experiment [4] in a line: ATG_DR4_LXR_CIS: Attagene CIS-FACTORIAL HepG2 Assay for human Liver X Receptor (LXR), DR4 submotif (AID 2282929). Conditions: HepG2 Attagene DR4 cis-reporter, mRNA transcription; actives raise or lower the signal. The procedure, abridged: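 HepG2, transient MRTU transfection, cis-element (DR4) promoter; 24 h compound exposure; total RNA → oligo(dT) RT → PCR → 6-FAM primer extension → HpaI cut → CE. Gain/loss vs DMSO, bidirectional fit.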

The target in experiment [5] is Aryl hydrocarbon receptor (Homo sapiens) (UniProt P35869). The experiment can be described thus: ATG_Ahr_CIS: Attagene CIS-FACTORIAL HepG2 Assay for human Aryl Hydrocarbon Receptor (Ahr) (AID 2282930). Conditions: HepG2 AhR cis-factorial reporter transcription; actives raise or lower the signal. The procedure, abridged:
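HepG2 cells transiently transfected with cis-element-driven multiplexed reporter transcription units; endogenous transcription factor activity measured as reporter mRNA 24 h after dosing. RT-PCR, 6-FAM labelling, HpaI digestion, capillary electrophoresis; bidirectional fitting versus DMSO baseline.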

The nature of experiment [6]: ATG_AP_1_CIS: Attagene CIS-FACTORIAL HepG2 Assay for human Activator Protein 1 (AP-1) (AID 2282931). Conditions: HepG2 Attagene cis-factorial AP-1 reporter mRNA; actives raise or lower the signal. The essentials: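 Transient MRTU transfection of HepG2 → 24 h chemical treatment → RNA isolation, RT-PCR, 6-FAM labelling, HpaI digest → capillary electrophoresis. Fit: bidirectional, DMSO negative control.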

Experiment [7] can be described thus: ATG_AP_2_CIS: Attagene CIS-FACTORIAL HepG2 Assay for human Activator Protein 2 (AP-2) (AID 2282932). The following applies: HepG2 AP-2 cis-reporter, Attagene transcription factor profiling; actives raise or lower the signal. The essentials:
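Cells (HepG2) transfected with promoter-driven reporter constructs, treated 24 h. Total RNA reverse-transcribed, reporter cDNA PCR-amplified, FAM-labelled by primer extension, digested, resolved by capillary electrophoresis. Activity fitted both directions versus DMSO.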

Experiment [8] is described as follows: ATG_BRE_CIS: Attagene CIS-FACTORIAL HepG2 Assay for human Bone Morphogenetic Protein (BMP) Response Element (BRE) (AID 2282933). Conditions: HepG2 BMP response element reporter, Attagene transcription factor profiling; actives raise or lower the signal. The procedure, abridged:
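Fluorescence-labelled reporter cDNA fragments, separated by capillary electrophoresis, gave the signal for this component of a 52-readout multiplex. HepG2 cells were transfected, exposed to chemicals for 24 h, and compared with DMSO using bidirectional fitting.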

Experiment [9] has as its target Retinoic acid receptor alpha (Homo sapiens) (UniProt P10276). As to the kind of experiment: ATG_DR5_RAR_CIS: Attagene CIS-FACTORIAL HepG2 Assay for human Retinoic Acid Receptor Alpha (RARE), DR5 submotif (AID 2282934). Conditions: HepG2 Attagene cis-factorial RARE DR5 reporter, mRNA; actives raise or lower the signal. The essentials:
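HepG2 cells transiently transfected with multiplexed reporter units under cis (DR5 RARE) promoters, so endogenous transcription factor activity is measured. After 24 h compound exposure, reporter mRNA is quantified by RT-PCR with fluorescent labelling and capillary electrophoresis; bidirectional fitting versus DMSO.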

Experiment [10] concerns the target Transcription factor E2F1 (Homo sapiens) (UniProt Q01094). The experiment can be described thus: ATG_E2F_CIS: Attagene CIS-FACTORIAL HepG2 Assay for human E2F Transcription Factor 1 (AID 2282935). Conditions: HepG2 Attagene cis-reporter, E2F reporter RNA transcripts; actives raise or lower the signal. The essentials: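 First, HepG2 cells were transfected with reporter transcription units. Next, they were dosed for 24 h. Then RNA was isolated, converted to cDNA, PCR-amplified, FAM-labeled, HpaI-digested and analyzed by capillary electrophoresis.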

Experiment [11] is described as follows: ATG_E_Box_CIS: Attagene CIS-FACTORIAL HepG2 Assay for human Enhancer Box (E-box) (AID 2282936). Conditions: HepG2 E-box cis-reporter transcription, actives raise or lower the signal. The essentials: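 Endogenous transcription factor activity was sensed in human HepG2 liver cells through transfected cis-promoter reporter units. After 24 h of dosing, total RNA was reverse-transcribed and reporter cDNA resolved by capillary electrophoresis.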

A short description of experiment [12]: ATG_M_61_CIS: Attagene CIS-FACTORIAL HepG2 Assay for M61 Transcription Factor (Internal Marker) (AID 2282937). The following applies: HepG2 Attagene CIS-FACTORIAL M61 internal marker reporter; actives raise or lower the signal. The procedure, abridged:
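Human liver HepG2, transient MRTU transfection (cis promoter elements), 24 h compound. Total RNA → oligo(dT) RT → PCR → FAM label → HpaI → CE. Internal background marker; bidirectional fitting, DMSO = baseline.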

Experiment [13] can be described thus: ATG_EGR_CIS: Attagene CIS-FACTORIAL HepG2 Assay for human Early Growth Response 1 (EGR1) (AID 2282938). Conditions: HepG2 Attagene CIS-FACTORIAL EGR reporter mRNA; actives raise or lower the signal. The procedure, abridged: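 Transient transfection of human HepG2 with multiple cis-regulated reporter units, chemical exposure 24 h, total RNA isolated. Reverse transcription, PCR, fluorescent labelling and capillary electrophoresis quantify reporter transcripts; activity fitted bidirectionally against DMSO.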

The nature of experiment [14]: ATG_M_19_CIS: Attagene CIS-FACTORIAL HepG2 Assay for M19 Transcription Factor (Internal Marker) (AID 2282939). The following applies: HepG2 Attagene CIS-FACTORIAL M19 internal marker reporter; actives raise or lower the signal. The essentials: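 HepG2, MRTU transient transfection, 24 h dosing. Total RNA → RT-PCR → 6-FAM primer extension → HpaI digest → CE fluorescence. Bidirectional curve fit, DMSO negative control.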

Experiment [15] can be described thus: ATG_Ets_CIS: Attagene CIS-FACTORIAL HepG2 Assay for human Erythroblast Transformation Specific (ETS) (AID 2282941). Conditions: HepG2 ETS cis-reporter transcription, actives raise or lower the signal. The procedure, abridged:
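Endogenous transcription factor activity read as reporter mRNA via RT-PCR and capillary electrophoresis, with gain or loss fitted bidirectionally against DMSO. Human HepG2 liver cells, transiently transfected CIS reporter constructs, 24 h exposure.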

Experiment [16] addresses Hepatocyte nuclear factor 3-beta (Homo sapiens) (UniProt Q9Y261). The experiment can be described thus: ATG_FoxA2_CIS: Attagene CIS-FACTORIAL HepG2 Assay for human Forkhead box A2 (FOXA2) (AID 2282942). The following applies: HepG2 cis-reporter transcription factor activity, 24 h; actives raise or lower the signal. The essentials: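 Transient MRTU transfection of HepG2 liver cells; 24 h treatment; total RNA → oligo(dT) RT → PCR → FAM primer extension → HpaI cut → CE. Bidirectional fit vs DMSO.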

Experiment [17] is described as follows: ATG_FoxO_CIS: Attagene CIS-FACTORIAL HepG2 Assay for human Forkhead box O (FoxO) (AID 2282943). Conditions: HepG2 Attagene cis-reporter, FoxO element, mRNA; actives raise or lower the signal. The essentials: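 HepG2 cells transiently transfected with cis-promoter-driven multiple reporter transcription units; 24 h after chemical dosing, reporter mRNA quantified by RT-PCR, fluorescent primer extension, HpaI digestion and capillary electrophoresis. Bidirectional fitting versus DMSO baseline.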

The nature of experiment [18]: ATG_GATA_CIS: Attagene CIS-FACTORIAL HepG2 Assay for human GATA Binding Protein (AID 2282944). The following applies: HepG2 GATA cis-element reporter, Attagene multiplex mRNA; actives raise or lower the signal. The essentials: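 Cells: HepG2, transiently transfected with cis-regulated reporter transcription units. Exposure: 24 h. Detection: RT-PCR plus capillary electrophoresis of FAM-labeled fragments. Analysis: bidirectional, DMSO as baseline.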

A short description of experiment [19]: ATG_GLI_CIS: Attagene CIS-FACTORIAL HepG2 Assay for human Zinc Finger Protein GLI1 (AID 2282945). Conditions: HepG2, Attagene cis-factorial reporter mRNA, GLI element; actives raise or lower the signal. The procedure, abridged: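 HepG2 cells transiently transfected with cis-promoter multiplexed reporter units report endogenous transcription factor activity. After 24 h chemical exposure, reporter mRNA was quantified by RT-PCR, 6-FAM labelling, HpaI digestion and capillary electrophoresis, with bidirectional fitting against DMSO.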

The target of experiment [20] is Bile acid receptor (Homo sapiens) (UniProt Q96RI1). As to the kind of experiment: ATG_IR1_CIS: Attagene CIS-FACTORIAL HepG2 Assay for human Nuclear Receptor Subfamily 1 Group H Member 4 (NR1H4), IR1 submotif (AID 2282946). Conditions: IR1 reporter transcription, actives raise or lower the signal. The procedure, abridged:
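Readout: reporter transcript levels by RT-PCR with fluorescent capillary electrophoresis, from HepG2 cells transiently transfected with multiplexed cis-regulated reporters and dosed 24 h. Gain- or loss-of-signal fitted versus DMSO negative control.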

Sequence of Aryl hydrocarbon receptor (Homo sapiens) (P35869 whole entry, looked up): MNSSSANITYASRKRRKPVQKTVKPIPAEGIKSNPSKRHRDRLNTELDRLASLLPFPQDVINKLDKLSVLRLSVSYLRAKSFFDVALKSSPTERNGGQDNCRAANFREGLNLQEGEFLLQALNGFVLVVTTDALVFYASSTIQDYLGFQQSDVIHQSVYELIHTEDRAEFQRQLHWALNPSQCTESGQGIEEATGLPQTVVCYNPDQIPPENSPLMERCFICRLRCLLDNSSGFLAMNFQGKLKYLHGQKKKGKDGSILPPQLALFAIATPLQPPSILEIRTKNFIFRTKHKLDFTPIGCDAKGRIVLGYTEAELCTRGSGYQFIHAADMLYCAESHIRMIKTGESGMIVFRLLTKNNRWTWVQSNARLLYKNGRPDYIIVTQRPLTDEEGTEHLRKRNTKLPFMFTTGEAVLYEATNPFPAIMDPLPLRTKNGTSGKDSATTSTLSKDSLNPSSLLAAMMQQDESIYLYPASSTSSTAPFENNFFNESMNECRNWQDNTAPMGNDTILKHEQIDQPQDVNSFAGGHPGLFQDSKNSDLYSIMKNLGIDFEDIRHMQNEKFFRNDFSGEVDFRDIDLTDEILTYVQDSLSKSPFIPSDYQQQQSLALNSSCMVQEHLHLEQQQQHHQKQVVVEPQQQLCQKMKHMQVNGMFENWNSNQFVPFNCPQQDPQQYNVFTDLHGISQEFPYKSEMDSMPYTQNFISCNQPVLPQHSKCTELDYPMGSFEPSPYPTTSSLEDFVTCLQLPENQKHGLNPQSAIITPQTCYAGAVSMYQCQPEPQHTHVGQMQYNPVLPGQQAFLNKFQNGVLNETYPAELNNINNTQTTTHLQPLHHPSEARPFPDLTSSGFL
Sequence of Hepatocyte nuclear factor 3-beta (Homo sapiens) (Q9Y261 whole entry, looked up): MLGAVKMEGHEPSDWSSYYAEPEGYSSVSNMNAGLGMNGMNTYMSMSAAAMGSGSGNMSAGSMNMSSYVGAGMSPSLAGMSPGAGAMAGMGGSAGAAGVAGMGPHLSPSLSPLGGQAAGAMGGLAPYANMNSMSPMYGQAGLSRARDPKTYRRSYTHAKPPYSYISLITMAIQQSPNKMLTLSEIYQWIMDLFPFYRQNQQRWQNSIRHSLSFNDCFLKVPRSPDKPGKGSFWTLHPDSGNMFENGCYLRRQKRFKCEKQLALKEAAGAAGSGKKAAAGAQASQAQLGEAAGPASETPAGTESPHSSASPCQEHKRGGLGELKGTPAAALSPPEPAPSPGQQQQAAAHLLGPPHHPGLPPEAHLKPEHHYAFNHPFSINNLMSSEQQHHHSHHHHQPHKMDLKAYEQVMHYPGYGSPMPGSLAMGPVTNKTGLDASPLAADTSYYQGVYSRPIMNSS
Sequence of CCAAT/enhancer-binding protein beta (Homo sapiens) (P17676 whole entry, looked up): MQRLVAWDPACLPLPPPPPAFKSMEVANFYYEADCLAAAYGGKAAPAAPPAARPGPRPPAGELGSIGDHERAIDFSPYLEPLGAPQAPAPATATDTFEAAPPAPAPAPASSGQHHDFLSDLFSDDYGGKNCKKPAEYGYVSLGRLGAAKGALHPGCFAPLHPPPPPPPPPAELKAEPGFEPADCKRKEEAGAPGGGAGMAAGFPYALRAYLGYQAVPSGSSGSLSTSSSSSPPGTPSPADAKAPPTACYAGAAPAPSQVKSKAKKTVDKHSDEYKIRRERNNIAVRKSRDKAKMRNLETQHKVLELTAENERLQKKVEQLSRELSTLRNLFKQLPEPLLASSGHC
Sequence of Transcription factor E2F1 (Homo sapiens) (Q01094 whole entry, looked up): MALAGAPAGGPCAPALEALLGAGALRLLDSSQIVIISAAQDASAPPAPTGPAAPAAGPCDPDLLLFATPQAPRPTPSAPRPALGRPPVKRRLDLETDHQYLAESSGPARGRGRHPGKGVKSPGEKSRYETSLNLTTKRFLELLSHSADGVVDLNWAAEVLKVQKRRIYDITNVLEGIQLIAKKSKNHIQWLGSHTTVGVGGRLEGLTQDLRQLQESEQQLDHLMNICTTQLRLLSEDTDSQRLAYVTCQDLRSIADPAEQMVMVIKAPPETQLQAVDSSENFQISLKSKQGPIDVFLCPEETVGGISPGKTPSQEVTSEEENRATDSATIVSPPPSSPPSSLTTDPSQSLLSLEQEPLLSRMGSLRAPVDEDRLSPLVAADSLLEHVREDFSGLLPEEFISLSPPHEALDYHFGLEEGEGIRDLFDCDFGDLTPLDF
Sequence of Retinoic acid receptor alpha (Homo sapiens) (P10276 whole entry, looked up): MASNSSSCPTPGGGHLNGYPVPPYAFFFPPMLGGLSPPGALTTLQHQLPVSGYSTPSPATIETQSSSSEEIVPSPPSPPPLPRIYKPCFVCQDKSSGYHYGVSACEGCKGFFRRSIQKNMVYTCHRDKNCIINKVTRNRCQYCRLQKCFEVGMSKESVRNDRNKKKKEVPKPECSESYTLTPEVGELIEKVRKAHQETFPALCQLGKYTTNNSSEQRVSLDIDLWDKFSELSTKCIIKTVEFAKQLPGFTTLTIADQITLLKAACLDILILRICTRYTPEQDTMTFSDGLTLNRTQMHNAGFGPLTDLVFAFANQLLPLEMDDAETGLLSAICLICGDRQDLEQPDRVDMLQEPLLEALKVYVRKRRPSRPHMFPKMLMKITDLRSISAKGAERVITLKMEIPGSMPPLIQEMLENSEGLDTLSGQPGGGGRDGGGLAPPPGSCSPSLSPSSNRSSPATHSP
Sequence of Bile acid receptor (Homo sapiens) (Q96RI1 whole entry, looked up): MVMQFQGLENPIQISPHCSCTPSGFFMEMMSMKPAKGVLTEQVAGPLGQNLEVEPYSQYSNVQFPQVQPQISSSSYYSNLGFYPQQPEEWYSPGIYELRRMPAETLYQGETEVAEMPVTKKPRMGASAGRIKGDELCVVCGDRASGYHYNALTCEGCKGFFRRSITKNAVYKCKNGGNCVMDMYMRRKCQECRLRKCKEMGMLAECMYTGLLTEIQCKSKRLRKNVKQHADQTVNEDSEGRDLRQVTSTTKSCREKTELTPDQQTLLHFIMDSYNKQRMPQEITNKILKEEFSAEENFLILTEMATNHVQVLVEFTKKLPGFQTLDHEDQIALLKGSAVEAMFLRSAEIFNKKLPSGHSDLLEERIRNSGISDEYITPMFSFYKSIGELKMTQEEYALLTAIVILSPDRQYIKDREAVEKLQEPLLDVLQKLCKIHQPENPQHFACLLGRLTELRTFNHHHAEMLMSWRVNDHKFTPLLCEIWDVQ

The term AC50 denotes the concentration at which the activity in the assay is half-maximal. Take `Nc1ccc2cc(S(=O)(=O)O)cc(O)c2c1N=Nc1ccccc1C(F)(F)F`: the molecule was called inactive in experiment [1], in experiment [2], in [3], in [4], in experiment [6] and in experiment [7]. The outcome in experiment [8], in experiment [9], in [10], in [11], in experiment [12] and in [13] was inactive. In addition, the molecule was called inactive in experiment [14], in [15], in [16], in experiment [17], in experiment [18] and in [19]. Also, the molecule was classed as inactive in experiment [20]. In addition, the AC50 in experiment [5] was 12.6 µM (active).

Take `C=CC(=C)CCCC(C)(C)OC(C)=O`: the outcome in experiment [1], in experiment [2], in experiment [3], in [4], in experiment [5] and in [6] was inactive. The molecule was called inactive in experiment [7], in [8], in experiment [9], in experiment [10], in experiment [11] and in [12]. The outcome in [13], in [14], in experiment [15], in experiment [16], in experiment [17] and in [18] was inactive. For the same molecule, in experiment [19], the call was inactive.

Take `C#CC(C)N(C)C(=O)Nc1ccc(Cl)cc1` (centres undefined): the molecule was called inactive in experiment [1], in experiment [2], in experiment [3], in [4], in experiment [5] and in experiment [6]. Further, the call in experiment [7], in experiment [8], in [9], in experiment [10], in [11] and in [12] was inactive. The molecule was classed as inactive in experiment [13], in experiment [14], in [15], in [16], in experiment [17] and in experiment [18]. Besides, the molecule was called inactive in experiment [19] and in experiment [20].
